This is a sample that favours compounds with a hit; in the whole collection about 3.1% have one here.
FAS TE block: inhibitors of human fatty acid synthase thioesterase domain | P49327 | recombinant FAS-TE, OMFH fluorogenic substrate, fluorescence endpoint | inhibition, % at 15 µM | 0.67% of 360,000 active;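 active = compounds whose normalised, plate-corrected inhibition of enzyme fluorescence in the single-dose primary screen is 50% or more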
NadD block: inhibitors of Staphylococcus aureus NadD | purified NadD enzyme, colorimetric absorbance read-out | inhibition, % at 20 µM | 0.78% of 360,000 active | AID 602399; in the data active = inhibition above about 26%
Calb FLC: affects C. albicans growth with fluconazole; AID 1979; C. albicans CaCi-2 (fluconazole-resistant clinical isolate) + fluconazole, Alamar Blue growth, 48 h; growth inhibition, % (test concentration not listed); 0.57% of 300,000 active;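 active = growth inhibition above about 58% in most replicates, limit read from the data, passing the limit was not always enough; inconclusive = exactly half the replicates above a set limit; inactive = most replicates below a set limit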;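 note: all wells also contain fluconazole at 8 µg/ml as a sub-toxic cotreatment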
SUMO Mot1 rescue: SUMOylation pathway inhibition by Mot1-301 growth rescue; S. cerevisiae Mot1-301 growth rescue, ATP luminescence, 38.5C; percent above DMSO median, 100 means doubled; growth rescue, % at 18.8 µM; 1% of 320,000 active; AID 2716;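 active = every valid replicate shows activation above 250% relative to neutral control wells; inactive = the rest, any valid replicate at or below 250%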
ATG4B inhibitor: blocks human ATG4B protease cleavage of LC3 substrate; 0.51% of 340,000 active; AID 504462; inhibition, % at 8.33 µM; ATG4B cleavage of LC3-PLA2, NBD-HPC fluorescence, 1 h; in the data active = inhibition above about 40%
Target sequence (Q9Y4P1 whole entry, looked up): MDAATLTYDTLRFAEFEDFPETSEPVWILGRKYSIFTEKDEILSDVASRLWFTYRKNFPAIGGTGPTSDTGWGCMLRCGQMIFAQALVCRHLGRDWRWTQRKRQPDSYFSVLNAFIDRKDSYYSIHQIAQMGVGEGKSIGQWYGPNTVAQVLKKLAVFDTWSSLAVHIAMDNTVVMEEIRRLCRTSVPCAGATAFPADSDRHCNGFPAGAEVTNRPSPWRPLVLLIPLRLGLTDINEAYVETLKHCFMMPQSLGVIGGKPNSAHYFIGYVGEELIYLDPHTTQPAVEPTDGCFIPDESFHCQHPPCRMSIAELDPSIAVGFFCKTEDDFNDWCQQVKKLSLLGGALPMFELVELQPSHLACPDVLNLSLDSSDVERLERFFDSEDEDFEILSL
FAS-TE conf: FAS thioesterase (human) inhibition, confirmation | shares compounds with FAS TE block | inhibition, % at 15 µM | recombinant FAS-TE, OMFH fluorogenic substrate, fluorescence | AID 624325 | 45% of 2,300 active;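 active = compounds inhibiting the enzyme by at least 50% at 15 µM in any one of the replicates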
Of the large screens only hits and unclear results are named; the others gave an inactive call (follow-up assays come after a bar, where shown).

O=[N+]([O-])c1ccc(Sc2n[nH]c(-c3ccc(Cl)cc3Cl)n2)nc1	FAS TE block 63 | FAS-TE conf 60
COc1ccc(S(=O)(=O)N2CCOCC2)cc1NC(=O)c1ccc(S(=O)(=O)N(C)c2ccccc2OC)cc1	FAS TE block 60.9 (no result: Calb FLC, SUMO Mot1 rescue) | FAS-TE conf inactive
CCc1nnc(NS(=O)(=O)c2ccc(NC(=S)NC(=O)/C=C/c3ccccc3)cc2)s1	none
CCC(=O)Nc1ccc(C(=O)COC(=O)C(CCSC)NC(=O)COc2ccccc2)cc1 (stereo not given)	none
COc1ccc(C(=O)C2CCCN(C(=O)c3csc(SC)n3)C2)cc1F (stereo not given)	none (no result: Calb FLC, SUMO Mot1 rescue, ATG4B inhibitor)
CCc1ccc(C(=O)NNc2cc(Cl)ccc2Cl)cc1	FAS TE block 50 | FAS-TE conf inactive
O=C(O)CC(NC(=O)CC(c1ccccc1)c1ccccc1)c1cccc([N+](=O)[O-])c1 (stereo not given)	FAS TE block 56.4 | FAS-TE conf 65.5
COc1ccc(N2C(=O)N3[C@H](c4ccc(Br)cc4)[C@@H]4C(=O)N(C(C)(C)C)C(=O)[C@@H]4[C@]3(Cc3ccccc3)C2=O)cc1	FAS TE block 71 | FAS-TE conf inactive
Cc1ccc2c(c1)/C(=N/OC(=O)c1ccc(F)cc1)CCS2	none
COc1ccc(NC(=O)O[C@@H](C)[C@@H]2CN3CCc4c([nH]c5ccc(-c6ccc(OC)cc6)cc45)[C@@H]3C[C@@H]2N(C)C(=O)Nc2ccc(OC)cc2)cc1	FAS TE block 53.9 (no result: Calb FLC, SUMO Mot1 rescue, ATG4B inhibitor) | FAS-TE conf inactive
C#CCOCCOCCOCCNc1nc(N2CCN(C(=O)CCCCCCCCCCNC(=O)[C@H](CCC(=O)O)n3cc(CCCCCN)nn3)CC2)nc(N2CCN(C(=O)CCCCCCCCCCNC(=O)[C@@H]([C@H](C)O)n3cc(C)nn3)CC2)n1	none (no result: Calb FLC)
FC(F)(F)c1ccc(C2[C@H]3CN(Cc4ccc(-c5ccccc5)cc4)[C@H](c4ccccc4)C34CC2(c2cccnc2)C4)cc1 (stereo not given in full)	none (no result: FAS TE block, NadD block)
O=C(/C=C/c1cccs1)N1CCC2(CC1)Oc1ccc(Cl)cc1C(=O)C21CC(c2ccccc2)=NO1 (stereo not given)	FAS TE block 73.3 | FAS-TE conf inactive
COc1ccc([N+](=O)[O-])cc1NC(=O)CSCc1ccccc1	FAS TE block 62.4 | FAS-TE conf inactive
COc1ccc(C(=O)COC(=O)C(CCSC)NC(=O)COc2ccccc2)cc1 (stereo not given)	FAS TE block 63.8 | FAS-TE conf inactive
CCOC1=C2[C@H](c3ccccc3F)N(S(=O)(=O)c3ccc(C)cc3)C[C@H]2n2c(=O)n(-c3ccccc3)c(=O)n2C1	FAS TE block 75.0 (no result: Calb FLC, SUMO Mot1 rescue, ATG4B inhibitor) | FAS-TE conf inactive
Cc1ccc(CNc2nc3ccccc3n3nnnc23)cc1	none
CC(Oc1ccccc1)C(=O)N1CCC2(CC1)Oc1ccc(F)cc1C(=O)C21CC(c2ccc(Cl)cc2)=NO1 (stereo not given)	none
CSCCC(=O)N1CCCC(N(C)CCc2ccccc2)C1 (stereo not given)	none
CC(C)c1c(C(=O)N/N=C/c2cccc(OCc3ccccc3)c2)nnn1-c1nonc1N	none
COc1ccc(OCC(=O)OCC(=O)N2CC(=O)Nc3ccccc32)cc1	none
CN(C)N1C(N)=C(C#N)C(c2cccc3ccccc23)C2=C1CC(c1ccccc1)CC2=O (stereo not given)	FAS TE block 64.9 | FAS-TE conf inactive
CCCC12CN3CC(C)(CN(C1)C3c1cccs1)C2=O (stereo not given)	none
CCOC(=O)C1CCN(C(=O)c2ccc3c(=O)n4nc(Nc5cc(C)ccc5C)sc4nc3c2)CC1	FAS TE block 55, Calb FLC 88 | FAS-TE conf inactive
Cc1ccc(NC(=O)c2cc([N+](=O)[O-])ccc2N2CCOCC2)cc1C	FAS TE block 73.9 | FAS-TE conf 77.6
Cc1cccc(C(=O)OCC(=O)c2c(N)n(CC(C)C)c(=O)n(C)c2=O)c1O	none
COc1ccc(NC(=O)CN2C(=O)NC(C)(c3ccccc3)C2=O)c(OC)c1 (stereo not given)	none
C[C@@H](NC(=O)c1[nH]cnc1C(=O)Nc1ccc(Cl)cc1)c1ccccc1	FAS TE block 64 (no result: Calb FLC) | FAS-TE conf 63
Cc1c(Br)c([N+](=O)[O-])nn1CCCC(=O)N1CCN(c2ccccc2)CC1	FAS TE block 54.2 | FAS-TE conf 42.7
Cc1ccc(-c2csc3nnc(SCc4csc(C)n4)n23)cc1	none
COc1ccc([N+](=O)[O-])cc1NC(=O)CCC(=O)c1cccs1	FAS TE block 65.0 | FAS-TE conf 48.5
O=C(NCCOc1ccccc1)c1cc(C(=O)NCCOc2ccccc2)cc([N+](=O)[O-])c1	FAS TE block 75.3 | FAS-TE conf 76.6
COc1ccc(N=C2C(=Nc3ccc(OC)cc3)N(c3ccc(N(C)C)cc3)C(=S)N2c2ccc(OC)cc2)cc1	FAS TE block 80.1 | FAS-TE conf inactive
O=[N+]([O-])c1ccc(N2CCN(S(=O)(=O)c3ccc(Cl)c(Cl)c3)CC2)cc1NCCN1CCOCC1	FAS TE block 71.2 | FAS-TE conf inactive
C[C@]12C(=O)N(c3ccc(Br)cc3)C(=O)N1[C@H]1c3ccccc3OC[C@@H]1[C@H]2c1ccccc1	FAS TE block 85 (no result: Calb FLC) | FAS-TE conf inactive
COc1ccccc1NS(=O)(=O)c1cc(NC(=O)c2ccccc2C)ccc1N1CCOCC1	FAS TE block 53 (no result: Calb FLC, SUMO Mot1 rescue) | FAS-TE conf inactive
COc1cc(/C=N/NC(=O)Cc2ccccc2)ccc1Oc1ccc([N+](=O)[O-])cc1[N+](=O)[O-]	FAS TE block 58.7 | FAS-TE conf inactive
CC(C)Cn1c(N)c(C(=O)COC(=O)c2cc3ccccc3cc2O)c(=O)n(C)c1=O	FAS TE block 82 (no result: Calb FLC) | FAS-TE conf inactive
COc1ccc(C2=C(C=C(C#N)C#N)C(c3ccccc3C)c3ccccc3O2)cc1OC (stereo not given)	FAS TE block 69 | FAS-TE conf inactive
O=S(=O)(c1c(F)cccc1F)N1CCCC2CCCCC21 (stereo not given)	none (no result: Calb FLC)
COc1ccc(S(=O)(=O)N2CCCCC2)cc1NC(=O)c1ccc2ccccc2n1	FAS TE block 52.8 | FAS-TE conf inactive
CC1CCC(NC(=O)CN2CCN(S(=O)(=O)c3ccc(Br)s3)CC2)CC1 (stereo not given)	none (no result: Calb FLC, SUMO Mot1 rescue, ATG4B inhibitor)
Oc1ccc(COCc2ccccc2)c2cccnc12	none
Cc1ccc(/C=C/c2onc(C)c2S(=O)(=O)N2CCC(C(=O)N3CCCCC3)CC2)cc1	none
COc1ccc(-c2cc(-c3ccc(F)cc3)nc(N3CCN(C)CC3)n2)cc1	none
COc1ccc([C@@H]2[C@@H]3C(=O)N(C(C)(C)C)C(=O)[C@@H]3[C@]3(Cc4ccccc4)C(=O)N(c4cccc(Cl)c4)C(=O)N23)cc1	FAS TE block 79 | FAS-TE conf inactive
CCN(CC)S(=O)(=O)c1ccc(N2CCN(C)CC2)c(NC(=O)COc2ccc(F)cc2Cl)c1	none (no result: SUMO Mot1 rescue)
CCN=C1NN=C(c2cc(C)n(CCc3ccccc3)c2C)CS1	none (no result: Calb FLC, SUMO Mot1 rescue)
Cc1ccc(C)c(CC(=O)N2CCCC(c3cc(C(=O)Nc4ccccc4Cl)no3)C2)c1 (stereo not given)	none (no result: Calb FLC, SUMO Mot1 rescue, ATG4B inhibitor)
Fc1ccccc1Nc1n[nH]c(=S)s1	none
CCOC1=C2[C@H](c3ccccc3)N(S(=O)(=O)c3ccc(C)cc3)[C@H](C(C)C)[C@H]2n2c(=O)n(-c3ccccc3)c(=O)n2C1	FAS TE block 60.5 (no result: Calb FLC, SUMO Mot1 rescue, ATG4B inhibitor) | FAS-TE conf inactive
